Inconclusive results are not listed. The source made the active and inactive calls. The call rests on the fitted dose curve.
target: Thyrotropin receptor (Homo sapiens) (UniProt P16473); experiment: qHTS assay to identify small molecule antagonists of the thyroid stimulating hormone receptor (TSHR) signaling pathway (AID 1259385); conditions: TSHR-HEK293 cAMP HTRF, TSH-stimulated antagonist mode; series mostly up to 92.4 µM; activity change, negative = inhibition: at the top concentration; further: nearly all actives have a fitted effect of over 20% in size
Sequence (P16473 whole entry, looked up): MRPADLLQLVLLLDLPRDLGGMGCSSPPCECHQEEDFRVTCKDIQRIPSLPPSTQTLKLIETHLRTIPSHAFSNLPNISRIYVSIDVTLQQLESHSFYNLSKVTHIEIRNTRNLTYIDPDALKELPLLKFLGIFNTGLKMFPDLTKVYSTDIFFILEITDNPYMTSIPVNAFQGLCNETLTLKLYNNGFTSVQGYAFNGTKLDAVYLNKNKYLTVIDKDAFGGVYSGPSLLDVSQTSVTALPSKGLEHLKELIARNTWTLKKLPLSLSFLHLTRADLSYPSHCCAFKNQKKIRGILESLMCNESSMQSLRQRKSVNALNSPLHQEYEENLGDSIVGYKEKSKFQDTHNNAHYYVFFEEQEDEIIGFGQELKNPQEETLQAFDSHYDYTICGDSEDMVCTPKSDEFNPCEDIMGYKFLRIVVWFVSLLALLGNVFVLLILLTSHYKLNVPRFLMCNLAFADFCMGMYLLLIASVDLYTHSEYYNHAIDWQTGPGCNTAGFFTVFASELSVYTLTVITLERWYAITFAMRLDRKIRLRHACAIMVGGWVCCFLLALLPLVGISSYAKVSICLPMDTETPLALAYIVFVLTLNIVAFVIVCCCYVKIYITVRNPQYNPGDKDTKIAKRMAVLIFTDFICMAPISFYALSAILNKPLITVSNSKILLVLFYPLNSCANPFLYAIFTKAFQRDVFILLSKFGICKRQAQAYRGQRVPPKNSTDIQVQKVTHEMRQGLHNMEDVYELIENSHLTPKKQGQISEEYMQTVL
Text: U.S. Tox21 Program National Center for Advancing Translational Sciences [NCATS] NIH Chemical Genomics Center [NCGC] U.S. Environmental Protection Agency [EPA] National Institutes of Environmental Health Sciences [NIEHS] National Toxicology Program [NTP] U.S. Food and Drug Administration [FDA] Tox21 Assay Overview: TSHR is the receptor for thyrotropin (thyroid stimulating hormone or TSH), a member of the glycoprotein hormone family. TSH is released by the anterior pituitary gland and is the main regulator of thyroid gland growth and development. Upon binding circulating thyrotropin, a G-protein signal cascade activates adenylyl cyclase and […] cAMP concentration is increased. cAMP is a key second messenger involved extensively in cellular signal transduction pathways associated with the majority of G-protein coupled receptors (GPCRs). The activation of these GPCRs by neurotransmitters, lipids, nucleotides, peptides and hormones results in the activation or the inhibition of plasma membrane-bound adenylate cyclase through heterotrimeric G-proteins. A cell-based TSHR assay can be used to screen chemical compounds that modulate TSHR either in agonist or antagonist mode.
Tox21 Assay Protocol Summary: TSHR-Hek293 cells were dispensed at 800 cells/4uL/well in 1536-well white plates using a Multidrop dispenser. After the assay plates were incubated at a 37C/5% CO2 incubator for 18 hrs, 23 nL of compounds dissolved in DMSO, positive controls or DMSO only was transferred to the assay plate by a pin tool, followed by 1 ul medium containing Ro20-1724. For the antagonist mode screening, 1 uL of TSH was added on the top of the cell/compound mixtures to achieve a final agonist concentration of 1.5 ng/mL. After 30 min of incubation at room temperature, 2.5 ul/well of cAMP-d2 and 2.5 ul/well of anti-cAMP-cryptate were added respectively into the assay plates using a Flying Reagent Dispenser. The plates were incubated at room temperature for 1 hr. The fluorescence intensity in the plates was measured using an Envision plate reader. Each test compound was measured at 15 concentrations and in triplicates.
On the % scale 0 is the no-effect control and ±100 the full control effect; potency means the concentration at half of the fitted maximal effect.

Row | Structure (SMILES) | activity change, negative = inhibition | Potency
1 | O=C(/C=C/c1ccccc1)OCCCc1ccccc1 | -5.3% (inactive) | 
2 | CC(CCO)CCc1ccccc1 (stereo not given) | 0.579% (inactive) | 
3 | O=C(OCCOCCO)c1ccccc1Nc1cccc(C(F)(F)F)c1 | -0.457% [at 42.5 µM] (inactive) | 
4 | C=CCCCCCCCCCCCCCCCC | -0.238% [at 8.39 µM] (inactive) | 
5 | CC(N)CN (stereo not given) | -0.307% (inactive) | 
6 | Nc1ccc(S(=O)(=O)O)c(N)c1 | 1.31% (inactive) | 
7 | C[N+]1(C)CCC(=C(c2ccccc2)c2ccccc2)CC1 | 0.822% [at 42.5 µM] (inactive) | 
8 | CCCCCCCC/C=C\CCCCCCCC(=O)OC | -1.3% (inactive) | 
9 | COCCOC | 3.54% (inactive) | 
10 | CC(C)CCCCCCOC(=O)CCCCC(=O)OCCCCCCC(C)C | -0.84% (inactive) | 
11 | CNC(=O)N(c1ccccc1)c1ccccc1 | 0.217% (inactive) | 
12 | CC1C2CC(CC2C2CCCC(O)C2)C1(C)C (stereo not given) | -2.26% (inactive) | 
13 | CCOC(=O)c1ccccc1OC | 1.72% (inactive) | 
14 | COc1cc2ncnc(Nc3ccc(F)c(Cl)c3)c2cc1OCCCN1CCOCC1 | -14.1% [at 42.5 µM] (inactive) | 
15 | CCOC(=O)OCC | -0.965% (inactive) | 
16 | Cn1c(=O)c2c(ncn2CC(=O)O)n(C)c1=O | -1.94% [at 42.5 µM] (inactive) | 
17 | CCCCC/C(=C\c1ccccc1)CO | -4.74% (inactive) | 
18 | CO/N=C1\CN(c2nc3c(cc2F)c(=O)c(C(=O)O)cn3C2CC2)CC1CN (stereo not given) | 0.053% [at 42.5 µM] (inactive) | 
19 | CC(=O)N(c1onc(C)c1C)S(=O)(=O)c1ccc(N)cc1 | 1.96% [at 42.5 µM] (inactive) | 
20 | CN1CCN(c2c(F)cc3c(=O)c(C(=O)O)cn4c3c2OCN4C)CC1 | -3.1% [at 19 µM] (inactive) | 

Row | Structure (SMILES) | activity change, negative = inhibition | Potency
21 | CCC(C)(O)CCC=C(C)C (stereo not given) | -0.559% (inactive) | 
22 | COCc1c(C(C)C)nc(C(C)C)c(/C=C/[C@@H](O)C[C@@H](O)CC(=O)O)c1-c1ccc(F)cc1 |  | inactive
23 | CCCCCCOC(=O)C(C)C | 1.54% (inactive) | 
24 | CCCOCCOCCO | -0.852% (inactive) | 
25 | CC(C)(C)C(=O)C(Oc1ccc(Cl)cc1)n1ccnc1 (stereo not given) | 4.47% [at 42.5 µM] (inactive) | 
26 | C=CC(C)(O)CCCC(C)CCCC(C)CCCC(C)C (stereo not given) | -0.189% (inactive) | 
27 | CC(C)CCCCCOC(=O)CCCCC(=O)OCCCCCC(C)C | -2.9% (inactive) | 
28 | CCOC(=O)CC(=O)C(=O)OCC | 0.174% (inactive) | 
29 | CCCCC(CC)CNCC(CC)CCCC (stereo not given) | 0.754% (inactive) | 
30 | CNCCCC1c2ccccc2C=Cc2ccccc21 |  | 26.6 µM (active)
31 | CC1CN(c2cc3c(cc2F)c(=O)c(C(=O)O)cn3-c2ccc(F)cc2F)CCN1 (stereo not given) | -6.71% [at 8.39 µM] (inactive) | 
32 | CC(=O)Nc1ccccc1C | 1.3% (inactive) | 
33 | CC(=O)Nc1ccc(N)cc1 | -1% (inactive) | 
34 | O=c1[nH]c2ccc(S(=O)CCN3CCC(Cc4ccc(F)cc4)CC3)cc2o1 (stereo not given) | -3.22% (inactive) | 
35 | CCCCCCOC(=O)CCCCCCCC(=O)OCCCCCC | -5.04% (inactive) | 
36 | CC(COc1ccc(C(C)(C)C)cc1)OS(=O)OCCCl (stereo not given) | 1.86% (inactive) | 
37 | C[Si]1(C)O[Si](C)(C)O[Si](C)(C)O1 | 2.49% (inactive) | 
38 | CC1=C(C=O)C(C)(C)CCC1 | -0.0878% (inactive) | 
39 | O=C(N[C@@H](c1ccccc1)[C@@H]1CCCCN1)c1cccc(C(F)(F)F)c1Cl | -0.312% (inactive) | 
40 | C[Si](NC1CCCCC1)(NC1CCCCC1)NC1CCCCC1 | -0.521% (inactive) | 
